# Measurements from PubChem BioAssay (Tox21).
# Results filed as inconclusive are left out. Where a call stands in place of a potency, no number is given. The source made the active and inactive calls. Calls come from the whole dose curve; as a rule, active = well fitted inhibition curve with a large enough effect in the signal ratio in the repeat runs (not every such curve was filed as active); inconclusive = weak or mixed curves; inactive = flat fitted curve, though single readings scatter; the % refers to the signal ratio.
# Molecular target: Progesterone receptor (Homo sapiens) (UniProt P06401)
# Sequence (P06401 whole entry, looked up): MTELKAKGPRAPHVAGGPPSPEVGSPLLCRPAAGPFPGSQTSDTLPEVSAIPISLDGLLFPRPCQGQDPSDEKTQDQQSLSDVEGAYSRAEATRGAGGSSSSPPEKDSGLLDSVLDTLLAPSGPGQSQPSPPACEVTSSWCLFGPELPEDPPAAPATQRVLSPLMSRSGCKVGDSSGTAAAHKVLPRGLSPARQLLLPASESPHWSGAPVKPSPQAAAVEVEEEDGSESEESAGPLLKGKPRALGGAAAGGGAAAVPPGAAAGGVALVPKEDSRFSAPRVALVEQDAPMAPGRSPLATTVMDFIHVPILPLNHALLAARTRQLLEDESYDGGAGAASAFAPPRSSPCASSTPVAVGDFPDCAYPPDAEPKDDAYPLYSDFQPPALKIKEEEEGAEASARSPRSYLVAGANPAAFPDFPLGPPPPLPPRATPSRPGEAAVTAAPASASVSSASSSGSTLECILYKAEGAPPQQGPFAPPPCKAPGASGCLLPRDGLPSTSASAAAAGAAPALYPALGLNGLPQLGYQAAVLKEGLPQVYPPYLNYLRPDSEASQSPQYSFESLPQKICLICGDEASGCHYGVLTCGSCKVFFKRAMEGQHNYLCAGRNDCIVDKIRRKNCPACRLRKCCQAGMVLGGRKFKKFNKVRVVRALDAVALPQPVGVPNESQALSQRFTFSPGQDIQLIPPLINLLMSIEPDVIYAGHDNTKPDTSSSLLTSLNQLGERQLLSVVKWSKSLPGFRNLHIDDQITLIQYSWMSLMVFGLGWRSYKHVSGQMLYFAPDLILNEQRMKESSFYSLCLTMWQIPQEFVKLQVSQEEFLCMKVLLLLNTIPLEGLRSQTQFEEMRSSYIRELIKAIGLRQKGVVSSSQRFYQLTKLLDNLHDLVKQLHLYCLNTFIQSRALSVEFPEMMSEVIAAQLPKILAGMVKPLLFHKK
# Assay: qHTS assay to identify small molecule antagonists of the progesterone receptor (PR) signaling pathway (AID 1346795)
# Settings: PR-UAS-bla HEK293T, beta-lactamase FRET ratio, 16 h; series mostly up to 92.4 µM
# Description: National Center for Advancing Translational Sciences [NCATS]
# NIH Chemical Genomics Center [NCGC]
# U.S. Environmental Protection Agency [EPA]
# National Institutes of Environmental Health Sciences [NIEHS]
# National Toxicology Program [NTP]
# U.S. Food and Drug Administration [FDA]
# Progesterone receptor (PR), a nuclear hormone receptor, plays an important role in development, metabolic homeostasis and reproduction. […] Endocrine disrupting chemicals (EDCs) and their interactions with steroid hormone receptors like PR causes disruption of normal endocrine function. To identify the compounds that inhibit PR signaling, a PR-UAS-bla GripTite cell line i.e. PR-UAS-bla HEK293T (Invitrogen, Carlsbad, CA, USA) containing a beta-lactamase reporter gene under the control of an Upstream Activator Sequence (UAS) was used to screen Tox21 10K compound library.
# Tox21 Assay Protocol Summary:
# PR-UAS-bla HEK293T cells were dispensed at 3,000 cells/4 uL of assay medium containing 2% charcoal stripped FBS per well into black wall/clear-bottom 1536-well plates using a Multidrop Combi (ThermoFisher Scientific, Waltham, MA) dispenser. After the assay plates were incubated at a 37C and 5% CO2 for 6 hr, 23 nL of compounds dissolved in DMSO, positive controls or DMSO only was transferred to the assay plate by a Pintool station (Kalypsys, San Diego, CA), followed by addition of 1 uL (1nM as final concentration) of Promegestone (R5020) in assay medium using a BioRAPTR FRD (Flying Reagent Dispenser, Aurora Discovery, San Diego, CA). The plates were incubated at 37C and 5% CO2 for 16 hr. Then 1 uL of LiveBLAzer B/G FRET substrate was added using a FRD. After the plates were incubated at room temperature for 2 hours, fluorescence intensity was measured by an Envision plate reader (PerkinElmer, Shelton, CT).
Structure (SMILES),Potency,"activity change, negative = inhibition"
O=C(O)c1cccc(C(=O)O)n1,inactive,
C#CC(O)CCCCC (stereo not given),inactive,
CO,inactive,
N[C@@H](CS)C(=O)O,inactive,
CCCCCOC(=O)Nc1nc(=O)n([C@@H]2O[C@H](C)[C@@H](O)[C@H]2O)cc1F,inactive,
CCn1c(=O)c2c(nc(/C=C/c3ccc(OC)c(OC)c3)n2C)n(CC)c1=O,inactive,
C[N+](C)(C)CC[N+]1(C)Cc2c(Cl)c(Cl)c(Cl)c(Cl)c2C1,inactive,
OCCN1C[C@H](O)[C@@H](O)[C@H](O)[C@H]1CO,inactive,
O=C1CC2(CCCC2)CC(=O)N1,inactive,
CC(O)CN(CCCN(C)C)CCCN(C)C (stereo not given),inactive,
CC(C)(O)Cc1ccccc1,inactive,
Cc1ccc(N)cc1[N+](=O)[O-],inactive,
N#CC1(O)CCCCC1,inactive,
COc1ccc(NC(C)=O)cc1,inactive,
CC(C)[N+](C)(C)CC(O)COc1cccc2ccccc12 (stereo not given),inactive,
CC1=CC(=O)CCC1,inactive,
CCCCc1ccc2cccc(S(=O)(=O)O)c2c1,inactive,
C=CC(=O)OCCCCCC,inactive,
NC(=S)Nc1cccc2ccccc12,,-2.03% [at 8.39 µM] (inactive)
C=C(C)C(=O)NCCC[N+](C)(C)C,inactive,

Structure (SMILES),Potency,"activity change, negative = inhibition"
Cc1ccc(Nc2ccc(O)c3c2C(=O)c2ccccc2C3=O)cc1,inactive,
CC(C)CCCC(C)NCCC(C)C (stereo not given),inactive,
NC(=O)Nc1nc2ccccc2[nH]1,inactive,
Oc1cc(O)c2c(c1)O[C@H](c1ccc(O)c(O)c1)[C@H](O)C2,inactive,
CNC(=O)c1c(I)c(NC(=O)CCCCC(=O)Nc2c(I)c(C(=O)O)c(I)c(C(=O)NC)c2I)c(I)c(C(=O)O)c1I,inactive,
Cc1ccccc1C(=O)O,inactive,
CC(C)(O)C(=O)c1ccc(OCCO)cc1,inactive,
CCC(C)(C)C1CCC(OC)CC1 (stereo not given),inactive,
CC(=O)OC(C)(C)C,inactive,
CCCCCCCCCCCCCCC,inactive,
CCN1CCCC(OC(=O)C(c2ccccc2)c2ccccc2)C1 (stereo not given),inactive,
O=C(O)c1ccccc1S,inactive,
NC(=O)c1ncn([C@@H]2O[C@H](CO)[C@@H](O)[C@H]2O)c1O,inactive,
CCCCCCC(CCCCCCCCCCC(=O)OCC(COC(C)=O)OC(C)=O)OC(C)=O (stereo not given),inactive,
CC(=O)c1ccc(C)cc1,inactive,
CCCCOCC(C)OCC(C)O (stereo not given),inactive,
CCCC=O,inactive,
Fc1ccccc1-c1ccccc1,inactive,
O=Cc1ccccc1[N+](=O)[O-],inactive,
C=C(C)C(=O)NCCCN(C)C,inactive,
